Sampled rows, rich in hits. Any-hit rate of the full collection: about 21%.
Pf growth 96h: inhibits malaria parasite growth, 96 h; Potency, µM (titrated, usually from 28.7 µM), for inactives: at the top dose activity change, negative = inhibition, most hits filed as inhibitors; P. falciparum luciferase reporter growth, 96 h; actives 6.9% (n = 320,000); active = well fitted inhibition curve with a large enough effect; inconclusive = small, poorly fitted or top-dose-only effect, or another doubt; inactive = no such curve, though single readings can be large or run the other way; also: potency is read from the fitted curve at half-maximal effect; % is scaled to controls: 0 for no effect and ±100 for the full control effect
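Luminescence readout: decreased luciferase signal marks inhibited growth of reporter-expressing P. falciparum in infected red cells (2% hematocrit, 0.05% parasitemia final), exposed to compound two generations (96 h, 37 C, 5% CO2).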
SARS PLP yeast: blocks SARS-CoV papain-like protease in a yeast assay; S. cerevisiae expressing SARS-CoV PLpro, growth rescue; Potency, µM (highest dose often 32.9 µM), for inactives: top-dose activity, positive = growth rescue, actives largely listed as activators; actives 0.19% (n = 330,000); AID 485353; also: potency is read from the fitted curve at half-maximal effect; 0% is about no effect; nearly all actives have a fitted effect of over 55% in size
NS1 function inh: influenza NS1 inhibition | actives 0.4% (n = 270,000) | Potency, µM (highest dose often 46.1 µM), for the others: at the top dose activity, positive = more growth; also: potency is read from the fitted curve at half-maximal effect; actives are rising curves; nearly all actives have a fitted effect of over 50% in size
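S. cerevisiae expressing influenza A NS1, grown in glucose, washed, then diluted 1:100 into pH 6.0 -URA galactose medium with 23 nl compound. Growth recovery read as OD600; NS1-free strain serves as control.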
Cycloheximide cs: counter-screen hit for Shiga toxin inhibitors, cycloheximide; cell reporter, cycloheximide protein synthesis inhibition counterscreen; AID 2314; actives 12% (n = 300,000); max response, %; in the data active = max response mostly above about 13%, no sharp cut-off; inactive = mostly below about 14%; also: read at 38.3 µM for the half of the compounds with a filed dose; 0% is about no effect
Shiga toxin inh: inhibitors of Shiga toxin in Vero cells; Vero cells, Shiga toxin protein synthesis inhibition reporter; inhibition, % at 38.7 µM; actives 9.2% (n = 290,000); in the data active = inhibition mostly above about 28%, no sharp cut-off; inactive = mostly below about 43%; also: 0% is about no effect
Pf growth 48h: inhibits P. falciparum growth in the first generation, 48 h; P. falciparum luciferase growth in erythrocytes, 48 h; actives 5.9% (n = 310,000); Potency, µM (series often up to 28.7 µM), for inactives: at the top dose activity change, negative = inhibition, hits mostly inhibitors; active = well fitted inhibition curve with a large enough effect; inconclusive = small, poorly fitted or top-dose-only effect, or another doubt; inactive = no such curve, though single readings can be large or run the other way; also: potency is read from the fitted curve at half-maximal effect; % is scaled to controls: 0 for no effect and ±100 for the full control effect
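Growth was read as firefly luciferase luminescence after a 48 h, 37 C, 5% CO2 exposure of compounds to reporter-bearing P. falciparum cultures (0.1% parasitemia, 2% hematocrit final) in Albumax-supplemented RPMI 1640.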
* marks the source's active call; other numbers are inactive results; i = inactive; u = inconclusive; x = no result given; + = active, no number; [ ] = remark or other dose. Unless noted, calls follow the shape of the full dose curve.

SMILES | Pf growth 96h | SARS PLP yeast | NS1 function inh | Cycloheximide cs | Shiga toxin inh | Pf growth 48h
COc1ccc([C@H]2CC(=O)C=C(c3ccc(Oc4ccccc4)cc3)C2)cc1OC | u | -2.2% | x | x | x | u
Cc1cc(N)n(-c2ncnc3scc(-c4ccc(Cl)cc4)c23)n1 | u | -13.4% | 20.4% | -4.4 | -7.3 | u
c1coc(-c2ccnc(-c3ccncc3)n2)c1 | 13.3% | -0.6% | 0.0% | 11.4 | 15.2 | -1.2%
CC(=O)Nc1nnc(-c2ccco2)o1 | 15.9% | -2.3% | x | 2.3 | 15.7 | -7.9%
Cc1cc(C)cc(NC(=O)c2nnn(Cc3cc(C)ccc3C)c2N)c1 | 10.4µM* | -7.6% | -17.9% | -2.9 | 13.6 | u
Cc1cccnc1NC(N)=S | -6.9% | 2.9% | 9.5% | 4.1 | 17.5 | 33.6%
COCCCn1c(SCC(=O)NC2CCCCC2)nnc1-c1ccncc1 | 8.28µM* | -4.9% | -10.1% | -5.2 | -14.8 | 8.3%
O=C1c2ccccc2S(=O)(=O)N1CCOc1ccc(F)cc1 | 80.8% | 2.0% | 4.3% | 20.9* | 55.1 | 34.5%
COc1cccc(CNC(=O)N[C@@H](CC(C)C)C(=O)O)c1 | -14.0% | -2.9% | 7.9% | -7.0 | -13.4 | x
Cc1ccc(C)c(Nc2ncnc3nc[nH]c23)c1 | -17.0% | -6.2% | -7.7% | -6.6 | -15.1 | x
COC(=O)c1ccc(CNC(=O)c2ccc(OC)c(S(=O)(=O)NC3CCCC3)c2)cc1 | -5.5% | 4.1% | x | x | x | u
CCN(CC)c1ccc(NC(=O)c2ccc(=O)[nH]c2)cc1S(=O)(=O)Nc1ccccc1OC | 6.57µM* | -2.4% | x | 0.5 | 20.1 | 10.4µM*
CCOC(=O)c1sc(N/N=C/c2ccccc2)nc1C | 25.6% | -8.4% | -5.2% | 84.8* | 34.3* | 289.6%
Cc1cc(C)c(C(=O)/C=C/C=C/c2ccccc2)c(=O)[nH]1 | 42.8% | -2.1% | -10.4% | 24.9* | 51.6* | 44.5%
CC(=O)N1CCc2cc(Br)cc(S(=O)(=O)N3CCCCCC3)c21 | 0.0% | -19.7% | -22.1% | -2.2 | -0.6 | 3.29µM*
CC(=O)NC(c1ccc(C(C)C)cc1)c1ccc2cccnc2c1O (stereo not drawn) | 228.2% | -20.5% | -121.8% | 3.2 | -10.7 | 7.38µM*
CC[N+](CC)(CC)CCC(O)(c1ccccc1)C1CCCCC1 (stereo not drawn) | 10.4µM* | 7.4% | x | x | x | 6.57µM*
CC(C)Cn1c(-c2csc3c2CCCC3)n[nH]c1=S | u | -3.1% | -66.3% | 7.5 | 13.2 | 11.7µM*
OCC#CCSc1nnc(-c2cccc3ccccc23)o1 | 0.5% | -6.4% | x | x | x | 11.3%
CC(C)C(=O)Nc1cccc(-c2cn3ccccc3n2)c1 | 19.9% | 3.7% | 2.7% | 13.8* | 17.3 | 33.9%
Cc1ccc(-n2cc(CN3CCN(C(=O)c4ncn[nH]4)CC3)c(-c3ccc(F)cc3)n2)cc1 | 14.7µM* | 0.3% | 0.9% | 16.7* | 40.5 | 11.7µM*
COc1cc(-n2c(=O)c3ccccc3n(CC(=O)OCc3ccccc3)c2=O)cc(OC)c1OC | 9.28µM* | -0.9% | x | -2.6 | -13.7 | 10.1%
CCCn1c(=S)[nH]c2cc(C(=O)N3CCN(C4CCCCC4)CC3)ccc2c1=O | 10.4µM* | 1.0% | -9.2% | 9.5 | -9.2 | 0.4%
Cc1nc2c([nH]c3ccc(Br)cc32)s1 | u | -23.4% | -62.9% | 14.9* | 22.3* | 32.8%
Cc1ccccc1C(=O)N1CCC(C(=O)Nc2ccc(C)c(S(=O)(=O)N3CCCCC3)c2)CC1 | u | -3.6% | x | x | x | 13.1µM*
SMILES | Pf growth 96h | SARS PLP yeast | NS1 function inh | Cycloheximide cs | Shiga toxin inh | Pf growth 48h
COC(=O)C1C(=O)C2=C(CC1C)NC(=O)CC2c1ccccc1 (stereo not drawn) | -21.5% | -8.2% | 8.2% | -1.8 | -4.2 | u
C=C(C)CSc1nnc([C@@H]2CCCN2)o1 | -3.1% | -0.1% | 6.8% | -2.1 | 8.2 | 12.1%
COC(=O)c1ccc(CSc2nc3c(c(=O)n2-c2ccc(Br)cc2)SCC3)o1 | 9.28µM* | 14.1% | -33.0% | -3.6 | -13.5 | x
Cc1nnc(SCc2cccc([N+](=O)[O-])c2)o1 | u | 0.0% | 4.9% | 6.0 | 37.0 | 14.8%
COc1ccc(S(=O)(=O)Nc2cc(S(=O)(=O)N3CCOCC3)ccc2OC)cc1 | x | -2.7% | x | x | x | x
CCOc1ccc(S(=O)(=O)NCC(c2ccc3c(c2)OCO3)N2CCN(C)CC2)cc1 (stereo not drawn) | 1.1% | 13.3% | x | x | x | -29.2%
CCOC(=O)c1c(C)[nH]c(C)c1-c1ccccc1OC | 5.6% | -3.5% | 8.0% | -7.1 | -20.0 | -6.7%
CCN(CC)c1ccc(NC(=O)COc2ccccc2C)cc1S(=O)(=O)Nc1ccccc1OC | u | 6.7% | 9.3% | -1.0 | -13.8 | 9.28µM*
C/C(=N\NC(N)=S)C1(C)CC2(CC(C)(C)OC2=O)C(=O)O1 (stereo not drawn) | 44.5% | 3.0% | 6.6% | -1.3 | 16.6 | u
O=c1[nH]cnc2cc(-c3ccccc3)sc12 | u | 1.4% | -56.1% | 47.9* | 118.3* | 218.9%
CS(=O)(=O)Nc1ccc(C(=O)NCCSC2CCCCC2)cc1 | 28.8% | 2.2% | -5.8% | 8.6 | 17.6 | x
COc1ccc(CNC(=O)C(=O)c2cn(CC(=O)N3CCOCC3)c3ccccc23)cc1 | -1.8% | -4.1% | -6.9% | 15.3 | 25.3 | 33.5%
Oc1[nH]c2ccccc2c1N=Nc1nncc2ccccc12 | 3.5% | -3.2% | -32.2% | 34.9* | 60.4* | u
CCCCn1c(SCC(=O)Nc2cccc(OC)c2)nc2ccc(N3CCOCC3)cc2c1=O | x | -4.4% | -26.4% | 8.2 | -39.6 | 9.28µM*
COCc1nnc(NC(=O)c2cccc(NC(=O)C(C)C)c2)s1 | -29.8% | 1.1% | 2.9% | 14.0* | 26.7* | 88.8%
Cc1cc2nc3[nH]c4c(Cl)cc(Cl)cc4c3nc2cc1C | x | x | 3.5% | x | x | x
COc1ccc(/C=C/C(=O)Nc2cc(F)ccc2C)cc1S(=O)(=O)N1CCOCC1 | u | 0.7% | x | 6.8 | 7.8 | 14.7µM*
O=C(c1ccc(-c2ccccc2)cc1)N1CCN(c2ccccn2)CC1 | 66.2% | -3.2% | x | -2.7 | -3.1 | -4.8%
CCOC(=O)C(NC(=O)c1cccc(Cl)c1)(OCc1ccccc1)C(F)(F)F (stereo not drawn) | u | -0.8% | -18.8% | 19.8* | + | u
CCOC(=O)c1cn(CC)c2ccc(Br)cc2c1=O | 11.7µM* | 11.4% | -61.0% | 1.2 | 22.6 | 5.22µM*
Cc1n[nH]c(C)c1CCC(=O)N/N=C/C=C/c1ccccc1 | 31.1% | -0.2% | -5.4% | -2.9 | -11.8 | -10.9%
COC(=O)C1CN(C(=O)C(C)Oc2ccc(C)c(C)c2)c2ccccc2O1 (stereo not drawn) | -8.4% | 0.6% | -1.9% | 0.9 | -5.6 | -2.2%
CC(=O)N1CCc2cc(S(=O)(=O)CCC(=O)Nc3ccccc3F)ccc21 | -11.1% | -2.2% | 1.4% | -5.3 | -4.8 | 6.0%
O=C(COC(=O)Cc1ccccc1F)Nc1ccc(SC(F)F)cc1 | u | -22.8% | -6.3% | -0.9 | 12.0 | 17.2%
CCCn1nnc(NC(=S)NC(=O)c2ccccc2OC)n1 | x | 4.7% | x | x | x | x
CC(=O)Nc1ccc(NCc2ccc(C)s2)cc1 | u | -1.2% | 8.0% | 20.5* | 49.6* | 67.0%

Screening results: PubChem, National Center for Advancing Translational Sciences (NCATS)
